Test results as given in PubChem BioAssay.
Where “and” joins values, the source holds several entries; their conditions need not be identical. Identical values can stand only once. Some compounds were tested as several samples or in several runs, with calls that do not always agree. Calls of active or inactive are those of the source.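 How the source made its calls, unless noted: active means inhibition at or above 50% relative to wild type and mutant plate controls; inactive means inhibition below 50%.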

Key:
[1] = inhibitors of E-selectin induction by TNFa, primary screen, imaging, HUVEC, immunofluorescence, MLSMR starter and 10KST1 sets (AID 487;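 active means visually confirmed hit in the image check and inhibition above 20%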;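 on inhibition: signal is fraction of cell area covered by stained E-selectin grains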;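 on nuclei count: 100% = median nuclei count of all wells on the same plate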); conditions: HUVEC TNFalpha-induced E-selectin immunofluorescence imaging, at 2 µM; inhibition: stronger effect = higher value; nuclei count: measured here: cell number, toxicity
[2] = DUSP6 inhibitors restoring Erk phosphorylation by chemical complementation, primary imaging in DUSP6-transfected HeLa (AID 609;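 active means compounds giving at least 50% inhibition in the cell-based MKP-3 phosphatase rescue imaging test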;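 on inhibition: phospho-Erk level distribution per well compared with pooled transfected vehicle control wells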); conditions: HeLa MKP-3 transfected, phospho-Erk imaging KS statistic, at 10 µM, cells stimulated with TPA for 15 min
[3] = target: Dual specificity protein phosphatase 6 (Homo sapiens) (UniProt Q16828); test: as above; conditions: HeLa MKP-3 transfected, phospho-Erk imaging KS statistic; at 10 µM; stronger effect = higher value; cells stimulated with TPA for 15 min
Chain of Dual specificity protein phosphatase 6 (Homo sapiens) (Q16828 whole entry, looked up): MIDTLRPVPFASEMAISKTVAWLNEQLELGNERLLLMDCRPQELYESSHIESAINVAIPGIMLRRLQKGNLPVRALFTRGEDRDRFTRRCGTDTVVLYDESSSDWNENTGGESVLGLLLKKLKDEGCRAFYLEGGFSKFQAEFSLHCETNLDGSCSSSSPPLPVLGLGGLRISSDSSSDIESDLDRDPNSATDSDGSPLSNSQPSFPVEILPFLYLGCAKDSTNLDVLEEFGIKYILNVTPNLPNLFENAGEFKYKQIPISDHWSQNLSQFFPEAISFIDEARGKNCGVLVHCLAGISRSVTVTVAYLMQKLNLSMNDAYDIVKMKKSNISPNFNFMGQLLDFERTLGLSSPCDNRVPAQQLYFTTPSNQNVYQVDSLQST

[4] = target: Voltage-gated potassium channel subunit beta-2 (Rattus norvegicus) (UniProt P62483); test: KvBeta enzyme negative modulators, primary screen, biochemical, NADPH fluorescence (AID 622;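 active means fluorescence slope higher than the sample average by over 3 SD, cut at about -0.22 in these data, passing the limit was not always enough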;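 further: slope of raw intensity against log time taken from 70 to 1610 s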); conditions: recombinant KvBeta, 4-cyanobenzaldehyde reduction, at 10 µM, stronger effect = higher value
Chain of Voltage-gated potassium channel subunit beta-2 (Rattus norvegicus) (P62483 whole entry, looked up): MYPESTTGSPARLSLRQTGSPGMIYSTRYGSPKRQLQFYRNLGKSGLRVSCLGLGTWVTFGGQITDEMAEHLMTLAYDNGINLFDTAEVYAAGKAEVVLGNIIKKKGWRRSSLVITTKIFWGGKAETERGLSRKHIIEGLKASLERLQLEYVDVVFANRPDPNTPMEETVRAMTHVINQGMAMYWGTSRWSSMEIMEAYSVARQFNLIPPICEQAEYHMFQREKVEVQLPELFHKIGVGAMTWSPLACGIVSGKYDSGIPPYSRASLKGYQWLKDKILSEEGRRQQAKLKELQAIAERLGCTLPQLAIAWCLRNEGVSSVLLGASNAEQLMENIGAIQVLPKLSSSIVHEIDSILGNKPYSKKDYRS

[5] = target: Voltage-gated potassium channel subunit beta-2 (Rattus norvegicus) (UniProt P62483); test: KvBeta positive modulators, primary screen, biochemical, NADPH fluorescence (AID 623;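 active means NADPH fluorescence slope more negative than the mean of all samples by about 3 SD, 99.7% confidence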;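 further: fluorescence intensity change per second fitted from 20 to 320 s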); conditions: Recombinant KvBeta, NADPH fluorescence decrease slope, 10 min; at 10 µM; stronger effect = lower value
[6] = target: Alpha-2C adrenergic receptor (Homo sapiens) (UniProt P18825); test: modulators of alpha2C/GIRK thallium flux, primary screen, cell-based, HEK293 alpha2C/GIRK1/2 (AID 624;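 active means fluorescence slope after compound addition differing from the mean of all screened samples at 99.7% confidence, in either direction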;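 further: slope of fluorescence ratio to pre-addition baseline per second over 15 to 24 s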); conditions: thallium flux BTC fluorescence, at 10 µM, actives lie on both sides
Chain of Alpha-2C adrenergic receptor (Homo sapiens) (P18825 whole entry, looked up): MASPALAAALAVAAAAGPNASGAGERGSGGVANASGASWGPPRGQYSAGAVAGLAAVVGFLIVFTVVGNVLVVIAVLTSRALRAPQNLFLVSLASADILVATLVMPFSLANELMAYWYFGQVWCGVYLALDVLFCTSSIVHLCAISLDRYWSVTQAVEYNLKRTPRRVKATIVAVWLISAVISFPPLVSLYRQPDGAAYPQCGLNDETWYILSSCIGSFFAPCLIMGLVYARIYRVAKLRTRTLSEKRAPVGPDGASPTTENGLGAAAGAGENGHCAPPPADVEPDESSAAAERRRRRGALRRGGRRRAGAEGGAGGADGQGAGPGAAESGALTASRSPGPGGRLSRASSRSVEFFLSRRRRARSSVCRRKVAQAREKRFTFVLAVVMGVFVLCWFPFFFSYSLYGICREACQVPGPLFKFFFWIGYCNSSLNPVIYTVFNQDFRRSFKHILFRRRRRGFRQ

[7] = inhibitors of larval lipid processing in zebrafish, primary screen, whole organism, PED6 fluorescence, gall bladder and intestine (AID 686;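 active means a full or partial loss of lipid-probe fluorescence in the fish gall bladder, intestine or both, judged by eye; inactive means no fluorescence loss, or compound toxic to the fish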;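 further: larvae 5 to 7 days old with five fish per well; signal comes from phospholipase A2 cleavage of quenched PED6 carried via bile; overnight exposure to compound and PED6 before scoring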); conditions: Zebrafish larvae PED6 lipid processing, fluorescence scoring; screened at 20 µM (by protocol)
[8] = inhibitors of Chlamydomonas gravitaxis, primary screen, whole organism, Chlamydomonas reinhardtii, WT vs cilia-less mutant, absorbance, 96-well (AID 463189); conditions: OD600 absorbance, 2 days, at 10 µM, stronger effect = higher value;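 further: 0% = wild type cc124 cells in DMSO and 100% = ciliumless bld1 mutant cells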
[9] = inhibitors of Sendai virus-induced IRF3 signaling, primary screen, TLR/RLR signaling modifier project, cell-based, Sendai virus stimulus, luciferase, 10K MLSCN set (AID 602276;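 active means inhibition at or above 50% at 10 µM; inactive means inhibition below 50%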;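 further: firefly luciferase from ISG56 promoter only with Renilla not read in this screen; 0% = Sendai virus plus DMSO and 100% = medium plus DMSO without virus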); conditions: HEK293 RL24 IRF3 luciferase reporter, at 10 µM, stronger effect = higher value
[10] = inhibitors of poly I:C-induced TLR3 signaling, primary screen, cell-based, poly I:C stimulus, luciferase, 10K MLSCN set (AID 602277;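 active means inhibition of the reporter signal at or above 50%; inactive means inhibition below 50%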); conditions: HEK293-TLR3 RL24 IRF3 luciferase reporter, at 10 µM, stronger effect = higher value
[11] = inhibitors of mutant huntingtin aggregation, primary screen, imaging, exon1htt(103Q)mCFP cells, high-content imaging (AID 483;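 active means visual image review flags a hit and inhibition of aggregation exceeds 20%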;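 further: compound exposure lasted 3 days before fixation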;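 on nuclei count: percent of the per-plate median nuclei count of sample wells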); conditions: exon1htt(103Q)mCFP cell line, aggregate imaging, at 2 µM; inhibition of aggregation: stronger effect = higher value; nuclei count: measured here: cell count, toxicity
[12] = target: Muscarinic acetylcholine receptor M4 (Homo sapiens) (UniProt P08173); test: compounds altering M4/GIRK thallium flux, either direction, primary screen, M4 allosteric agonist project, cell-based, HEK293 M4/GIRK, BTC-AM (AID 625;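 active means fluorescence slope after compound addition differing from the mean of all tested samples at 99.7% confidence, mostly higher but some lower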;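 further: thallium influx through GIRK channels coupled to M4 in HEK293 cells with BTC-AM dye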); conditions: at 10 µM, actives lie on both sides
Chain of Muscarinic acetylcholine receptor M4 (Homo sapiens) (P08173 whole entry, looked up): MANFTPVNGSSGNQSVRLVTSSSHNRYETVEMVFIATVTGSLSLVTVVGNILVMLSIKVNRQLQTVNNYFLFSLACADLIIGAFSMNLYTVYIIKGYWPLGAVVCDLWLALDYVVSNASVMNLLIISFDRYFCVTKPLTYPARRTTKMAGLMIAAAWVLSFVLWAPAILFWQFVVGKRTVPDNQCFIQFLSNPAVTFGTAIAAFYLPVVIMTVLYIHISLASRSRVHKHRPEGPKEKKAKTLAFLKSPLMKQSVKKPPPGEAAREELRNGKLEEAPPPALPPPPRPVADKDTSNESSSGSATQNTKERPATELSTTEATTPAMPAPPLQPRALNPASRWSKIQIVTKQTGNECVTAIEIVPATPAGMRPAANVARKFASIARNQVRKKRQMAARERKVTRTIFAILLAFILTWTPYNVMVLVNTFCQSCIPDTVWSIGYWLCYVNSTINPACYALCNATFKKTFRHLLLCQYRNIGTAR

[13] = measured here: cell density z-score
[14] = measured here: nuclear c-Myc green intensity z-score
[15] = measured here: nuclear pErk red intensity z-score, stronger effect = higher value

Compound	inhibition [1]	nuclei count [1]	z-score [2, 13]	z-score [2, 14]	z-score [2, 15]	inhibition [3]	fluorescence slope [4]	NADPH fluorescence slope [5]	slope [6]	outcome [7]	inhibition [8]	inhibition [9]	inhibition [10]	inhibition of aggregation [11]	nuclei count [11]	fluorescence slope [12]
Fc1ccc(C(c2ccc(F)cc2)N2CCN(C/C=C/c3ccccc3)CC2)cc1	-61.3% (inactive)	124%	-0.381	1.96	-1.06	23.4% (inactive)	-0.463 (inactive)	-6.2e-05 (inactive)	0.00453 (inactive)	inactive; toxic	-8.15% (inactive) and 80.3% (active)	10.5% (inactive)	42.4% (inactive)	–	–	–
O=C(O)c1ccc(COCC(F)(F)C(F)F)o1	-92.5% (inactive)	150%	-0.0306	-1.01	0.623	5.26% (inactive)	-0.428 (inactive)	-0.000116 (inactive)	0.00477 (inactive)	inactive	25% (inactive)	–	–	–	–	–
COc1cc2nc(N3CCN(C(=O)C4CCCO4)CC3)nc(N)c2cc1OC (centres undefined)	-29.4% (inactive)	105%	1.01	-0.263	-0.73	16.8% (inactive)	–	–	–	inactive	3.5% (inactive) and -0.975% (inactive)	16.1% (inactive)	30.2% (inactive)	-7.9% (inactive)	82%	–
CCCOc1ccc(Cl)cc1CN1CCOCC1	-21.7% (inactive)	67.6%	0.154	-1.58	-0.239	20.8% (inactive)	-0.499 (inactive)	-3e-05 (inactive)	–	inactive	32.2% (inactive)	–	–	–	–	0.0115 (inactive)
CCCCOc1ccccc1P(=O)(O)CP(=O)(c1ccccc1)c1ccccc1	-205% (inactive)	192%	-0.204	-0.49	0.473	-5.89% (inactive)	-0.436 (inactive)	-3e-05 (inactive)	–	inactive	2.4% (inactive)	–	–	–	–	0.00473 (inactive)
Cc1nnc(NS(=O)(=O)c2ccc(N)cc2)s1	-81.2% (inactive)	125%	0.0804	0.446	0.118	19% (inactive)	-0.526 (inactive)	-3.2e-05 (inactive)	0.00418 (inactive)	inactive	-0.666% (inactive)	-4.22% (inactive)	-8.79% (inactive)	–	–	–
CC[C@H]1CN2CCc3cc(OC)c(OC)cc3[C@@H]2C[C@@H]1C[C@H]1NCCc2cc(OC)c(OC)cc21	103% (active)	103%	0.501	-0.649	0.619	11.3% (inactive)	-0.553 (inactive)	-3.6e-05 (inactive)	0.00425 (inactive)	inactive	69.7% (active) and 130% (active)	-28.7% (inactive)	103% (active)	–	–	–
CC1(C)S[C@@H]2[C@H](NC(=O)[C@H](N)c3ccccc3)C(=O)N2[C@H]1C(=O)O	-51.2% (inactive)	131%	-0.832	-1.51	1.6	-8.38% (inactive)	-0.459 (inactive)	1.8e-05 (inactive)	0.0053 (inactive)	inactive	-0.692% (inactive)	7.78% (inactive)	28.7% (inactive)	–	–	–
Nc1nc2c(ncn2COCCO)c(=O)[nH]1	-45.2% (inactive)	98.5%	-1.3	0.247	-1.02	3.45% (inactive)	-0.446 (inactive)	-8.2e-06 (inactive)	0.00457 (inactive)	inactive	-9.79% (inactive) and -10% (inactive)	-1.97% (inactive)	26.2% (inactive)	–	–	–
CCCOc1cccc(CN2CCCCC2c2cccnc2)c1 (centres undefined)	-33.4% (inactive)	153%	0.13	0.714	-0.468	5.57% (inactive)	-0.369 (inactive)	1.8e-06 (inactive)	–	inactive	-12.9% (inactive)	–	–	–	–	0.00674 (inactive)
CC[C@]1(O)C[C@@H]2CN(CCc3c([nH]c4ccccc34)[C@@](C(=O)OC)(c3cc4c(cc3OC)N(C)[C@H]3[C@@](O)(C(=O)OC)[C@H](OC(C)=O)[C@]5(CC)C=CCN6CC[C@]43[C@@H]65)C2)C1	-205% (inactive)	78%	-0.32	-0.704	1.1	-12.3% (inactive)	-0.495 (inactive)	-2.5e-05 (inactive)	0.00463 (inactive)	inactive	-7.31% (inactive)	23.8% (inactive)	90.5% (active)	–	–	–
CCC(=O)Oc1oc(-c2ccccc2)nc1C=Nc1ccccc1OC	-41.7% (inactive)	161%	0.687	0.248	1.48	9.39% (inactive)	-0.381 (inactive)	-4.4e-05 (inactive)	–	inactive	10.5% (inactive)	–	–	–	–	0.00681 (inactive)
c1ccc2c(c1)nc(CN1CCOCC1)n1c3ccccc3nc21	-88% (inactive)	174%	-0.838	-0.224	1.09	-3.98% (inactive)	-0.309 (inactive)	-2.8e-05 (inactive)	–	inactive	-4.79% (inactive)	–	–	–	–	0.00659 (inactive)
O=C(c1ccc(N2C(=O)C3CC=C(Cl)CC3C2=O)cc1)N1CCCCC1 (centres undefined)	-148% (inactive)	163%	0.548	-0.00489	-2.02	15.1% (inactive)	-0.379 (inactive)	-2.5e-05 (inactive)	–	inactive	-0.983% (inactive)	–	–	–	–	0.00666 (inactive)
CN(C)CCCN1c2ccccc2CCc2ccccc21	-9.2% (inactive)	128%	-0.894	-0.347	2.03	-12.3% (inactive)	-0.545 (inactive)	-3.3e-05 (inactive)	0.00498 (inactive)	inactive	-3.09% (inactive) and 37.3% (inactive)	-11.2% (inactive)	5.17% (inactive)	–	–	–
CC1=NS(=O)(=O)c2cc(Cl)ccc2N1	-68% (inactive)	105%	0.557	0.773	-0.365	19.2% (inactive)	-0.43 (inactive)	-5.9e-05 (inactive)	0.00504 (inactive)	inactive	-5.98% (inactive) and 10.3% (inactive)	15.7% (inactive)	41.7% (inactive)	–	–	–
CC1(C)CC(=O)C(C=N)=C(O)C1	-29.4% (inactive)	169%	-0.419	-0.908	0.177	-3.98% (inactive)	-0.384 (inactive)	-3.8e-05 (inactive)	–	inactive	3.24% (inactive)	–	–	–	–	0.00587 (inactive)
CCC1=Nc2ccccc2NC2=C1C(=O)CCC2	-65.4% (inactive)	87.8%	-1.25	0.203	-0.00909	3.66% (inactive)	-0.427 (inactive)	-3.7e-05 (inactive)	–	inactive	23.6% (inactive)	–	–	–	–	0.00568 (inactive)
O=C(CCN1CCc2ccccc2CC1)c1ccc2c(c1)OCCO2	-194% (inactive)	154%	1.21	0.758	0.122	9.39% (inactive)	-0.406 (inactive)	-5.2e-05 (inactive)	–	inactive	40.1% (inactive)	–	–	–	–	0.00461 (inactive)
CCOC(=O)c1ccc(CSc2ncn[nH]2)o1	-61.8% (inactive)	156%	0.633	-0.893	-0.304	17% (inactive)	-0.407 (inactive)	-3.4e-05 (inactive)	–	inactive	10.3% (inactive)	–	–	–	–	0.00583 (inactive)
CCN(CC)CCNC(=O)c1ccc(N)cc1	-57.1% (inactive)	133%	1.09	-0.602	-0.833	3.59% (inactive)	-0.52 (inactive)	-0.000102 (inactive)	0.00563 (inactive)	inactive	3.94% (inactive) and 1.02% (inactive)	-2.32% (inactive)	3.63% (inactive)	–	–	–
COc1ccc(-n2c(C)c(C(C)=O)c3cc(O)ccc32)cc1	4.2% (inactive)	135%	-0.551	-0.198	0.861	9.39% (inactive)	-0.4 (inactive)	-4.1e-05 (inactive)	–	inactive	30.2% (inactive)	–	–	–	–	0.00708 (inactive)
O=C(Oc1oc(-c2ccco2)nc1C=Nc1ccccc1)c1ccoc1	-72% (inactive)	165%	1.16	-0.161	0.106	15.1% (inactive)	-0.402 (inactive)	-4.5e-05 (inactive)	–	inactive	8.33% (inactive)	–	–	–	–	0.00635 (inactive)
CC(=O)O[C@@]12CO[C@@H]1C[C@H](O)[C@@]1(C)C(=O)[C@H](O)C3=C(C)[C@@H](OC(=O)[C@H](O)[C@@H](NC(=O)OC(C)(C)C)c4ccccc4)C[C@](O)([C@@H](OC(=O)c4ccccc4)[C@H]21)C3(C)C	–	–	-1.36	0.683	1.58	-9.66% (inactive)	-0.48 (inactive)	-5.5e-05 (inactive)	0.00555 (inactive)	inactive	22.5% (inactive)	37.7% (inactive)	38.9% (inactive)	-77% (inactive)	4.4%	–
O=C(CCCN1CCC(O)(c2ccc(Cl)cc2)CC1)c1ccc(F)cc1	-112% (inactive)	130%	1.12	-0.669	-0.889	10.2% (inactive)	-0.485 (inactive)	-4.2e-05 (inactive)	–	–	-2.31% (inactive) and 3.84% (inactive)	-13% (inactive)	-5.69% (inactive)	–	–	0.00387 (inactive)
Cc1cc(C)n(C(=O)CNC(=O)c2cccs2)n1	-109% (inactive)	182%	0.591	-1.67	-0.663	7.48% (inactive)	-0.404 (inactive)	-3.1e-05 (inactive)	–	inactive	16.6% (inactive)	–	–	–	–	0.00505 (inactive)
Oc1oc(-c2ccccc2)nc1C=NCc1ccncc1	5.8% (inactive)	104%	0.0106	-0.425	0.0699	13.2% (inactive)	-0.353 (inactive)	7.6e-07 (inactive)	–	inactive	-10.3% (inactive)	–	–	–	–	0.00715 (inactive)
